# From PubChem BioAssay AID1814 (Broad Institute, 2009)
# Hit rate of the full screen: of about 300,000 compounds, about 22,000 (7.3%) were called active. Roughly 2% stayed inconclusive and do not appear here. Rule as the data show it: active = activity score below about -60%; inconclusive = mostly about -28% to -61%; inactive = positive scores. Only a selection was taken, and actives are over-represented in it overall.
# Assay: Activators via SNCA 5'UTR binding, MLPCN (AID 1814)
# Details: alpha-synuclein 5'UTR reporter, activators screen; active compounds read low; tested at 7.5 µM
row,SMILES,activity score
1,Cc1ccnc(NC(=O)CCNS(=O)(=O)c2ccc(C)c(C)c2)c1,-87.9% (active)
2,CCc1ccc(NC(=O)N2CCc3ccccc3C2)cc1,-68.2% (active)
3,CCOC(=O)c1c(NC(=O)c2ccc(Br)o2)sc2c1CCCC2,-64.9% (active)
4,Cc1c(Cl)c([N+](=O)[O-])nn1Cc1ccc(C(=O)N/N=C\c2cc(Cl)ccc2O)o1,81.2% (inactive)
5,CC(=O)Nc1ccc(/C=C/C(=O)c2ccccc2)cc1,-201% (active)
6,Cc1nn(C(=O)c2ccoc2C)c(N)c1-c1ccccc1,-109% (active)
7,N/C(=N\OC(=O)CCC1CCCCC1)c1ccccn1,-180% (active)
8,Cc1nnc(N/N=C/c2ccccn2)[nH]c1=O,117% (inactive)
9,Cc1cc(=O)n2[nH]c(-c3cccc(Cl)c3)cc2n1,-79% (active)
10,CCN(CC)C(=O)C(=O)Nc1cccc(Br)c1,-75.5% (active)
11,O=C(c1noc2c1CCCC2)N1CCc2ccccc2C1,-165% (active)
12,COc1cc2ccccc2cc1C(=O)Nc1ccncc1,-70.2% (active)
13,O=C(Nc1cccc(-c2nc3ccccc3[nH]2)c1)c1ccc(C(=O)Nc2cccc(-c3nc4ccccc4[nH]3)c2)cc1,-70.2% (active)
14,CCc1ccc(-c2cc(C(=O)NN3CCN(C)CC3)c3ccccc3n2)cc1,-112% (active)
15,COc1ccc(C2=NOC(COC(=O)c3ccc4ccccc4n3)C2)cc1 (configuration not stated),-68.4% (active)
16,Cc1ccc(C(=O)Nc2nnc(-c3cccs3)s2)cc1C,-218% (active)
17,COc1ccc(-c2csc3nc(-c4ccccc4F)oc(=O)c23)cc1OC,-63.1% (active)
18,C=C(C)CSc1nnc(-c2ccc(C)cc2)n1N,-99.6% (active)
19,Cc1ccc(OCc2cc(C(=O)N(C)CCc3ccccc3)no2)cc1C,-115% (active)
20,O=C(Nc1ccccc1F)c1ccc2c(c1)OCO2,-199% (active)
21,Oc1ccc(/C=N/Nc2ccc(C(F)(F)F)cn2)cc1O,-195% (active)
22,CCCCNc1ccc(C(=O)Nc2cccc(C)n2)cc1[N+](=O)[O-],-102% (active)
23,Cc1ccc(N/N=C2\COC(C)(C)CC2=O)cc1,-141% (active)
24,CN(C(=O)CSc1nnnn1-c1ccccc1)C1CCCCC1,-63.1% (active)
25,CC(C)CC(=O)N/C(N)=N/c1nc2ccccc2s1,-93.4% (active)
26,Cc1cccc(N=Nc2c(C)[nH]n(-c3ccccc3)c2=O)c1,-126% (active)

row,SMILES,activity score
1,COc1ccc(C2=NN(C(=O)c3ccccc3C(=O)O)C(c3ccccc3O)C2)cc1 (configuration not stated),-171% (active)
2,Cc1cccc(-c2noc(-c3ccc(F)cc3)n2)c1,-101% (active)
3,Nc1nonc1-c1noc(-c2ccc(Br)o2)n1,-80.6% (active)
4,CC(C)COC(=O)c1ccc(NC(=O)C2C3C=CC(C3)C2C(=O)O)cc1 (configuration not stated),-101% (active)
5,S=C(Nc1cccc(Cl)c1)Nc1ccc2cn[nH]c2c1,-89.3% (active)
6,COC(=O)c1ccc(Sc2ccc(F)cc2)c(N)c1,-107% (active)
7,O=C(c1nnc(-c2ccc(Cl)cc2)o1)C1CCCC1,-86.2% (active)
8,O=C(/C=C/c1ccc(Cl)cc1Cl)NCc1ccco1,-119% (active)
9,COc1ccc2nc(N3CCCC(O)C3)c(C#N)cc2c1 (configuration not stated),-114% (active)
10,c1ccc(-c2csc(N3CCc4ccccc4C3)n2)cc1,-117% (active)
11,Cc1cccc(C(=O)NC(=S)N(C)C2CCCCC2)c1,-74.3% (active)
12,Cc1cccn2c(=O)c3cc(C(=O)NCCN4CCOCC4)c(=N)n(Cc4cccnc4)c3nc12,97% (inactive)
13,N#CC1=C(N)Oc2cc(O)ccc2C1C1CCCCC1 (configuration not stated),-65.6% (active)
14,O=[N+]([O-])c1ccc2oc(-c3cccc(O)c3)nc2c1,-91.7% (active)
15,O=S(=O)(c1ccc(F)cc1)n1ccc(-c2cnc(-c3ccccc3)s2)n1,-138% (active)
16,C=CCNC(=O)/C=C/c1ccc(C(C)C)cc1,-129% (active)
17,CC(=O)c1ccc(NC(=S)NC(=O)CC(C)C)cc1,-98.8% (active)
18,CCOC(=O)C1=C(CN2CCc3ccccc32)NC(=O)NC1c1ccc(Cl)cc1 (configuration not stated),44.8% (inactive)
19,CCOc1ccc2[nH]c3nc(SCC(=O)NC4CCCC4)nnc3c2c1,-73.1% (active)
20,CCCCCC(=O)Nc1ccc2oc(-c3ccncc3)nc2c1,-80.2% (active)
21,S=c1[nH]nc(-c2cccnc2)n1/N=C/C(Cl)=C\c1ccccc1,-177% (active)
22,Cc1ncc(CC(=O)n2cc(C(=O)c3cc(Cl)ccc3O)cn2)s1,-71% (active)
23,O=C(N/N=C/c1ccc(Cl)c(Cl)c1)c1ccc2nc[nH]c2c1,-191% (active)
24,O=C(NCCc1c[nH]c2ccccc12)c1cc2ccccc2oc1=O,-188% (active)
25,Cc1nc(NC(=O)C2CCCCC2)sc1C,-136% (active)
26,COC(=O)Cc1[nH]n(-c2nc3ccccc3s2)c(=O)c1C(C)=Nc1ccc(OC)cc1,68.9% (inactive)
